High-throughput results as filed in PubChem BioAssay.
FLuc modulator: qHTS profiling assay for firefly luciferase inhibitor/activator using purifed enzyme and Km concentrations of substrates (counterscreen for miR-21 project); AID 588342, 2011; 6.9% of 360,000 active; Potency, µM (series often up to 57.5 µM), without a hit: top-dose activity change, negative = inhibition, hits mostly inhibitors; purified FLuc, Km substrates, luminescence inhibition;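 further: plate controls were vehicle for no effect and reference inhibitor for full effect; nearly all actives have a fitted effect of over 55% in size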
Target sequence (P08659 whole entry, looked up): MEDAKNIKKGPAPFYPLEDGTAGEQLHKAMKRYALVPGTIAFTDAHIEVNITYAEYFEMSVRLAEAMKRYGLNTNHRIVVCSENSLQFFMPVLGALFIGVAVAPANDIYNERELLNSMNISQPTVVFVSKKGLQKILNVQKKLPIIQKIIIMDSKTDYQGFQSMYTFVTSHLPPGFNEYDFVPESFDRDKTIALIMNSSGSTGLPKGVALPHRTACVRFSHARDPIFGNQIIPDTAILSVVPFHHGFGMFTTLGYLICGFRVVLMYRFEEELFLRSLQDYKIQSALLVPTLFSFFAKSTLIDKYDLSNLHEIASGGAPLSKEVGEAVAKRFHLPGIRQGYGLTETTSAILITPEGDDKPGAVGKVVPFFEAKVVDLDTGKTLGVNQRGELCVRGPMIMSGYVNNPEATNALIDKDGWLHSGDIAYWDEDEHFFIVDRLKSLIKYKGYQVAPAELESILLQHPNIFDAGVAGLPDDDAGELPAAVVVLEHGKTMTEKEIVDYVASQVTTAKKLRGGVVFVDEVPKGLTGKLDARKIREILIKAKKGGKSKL
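Biochemical qHTS of compounds, final roughly 60 µM downward over six points, against 10 nM purified firefly luciferase using Km concentrations of substrates (10 uM D-luciferin, 10 uM ATP) in Tris acetate pH 7.5 buffer; luminescence output.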
KinaseGlo FLuc: Counterscreen for Luciferase (Kinase-Glo TM) Inhibition | Luciferin 4-monooxygenase (Photuris pensylvanica), Q27757 | Kinase-Glo luciferase, ATP luminescence, 8 min | Potency, µM (series often up to 38.3 µM), for inactives: top-dose activity change, negative = inhibition, actives largely listed as inhibitors | 0.28% of 200,000 active; further: on the % scale 0 is the no-effect control and ±100 the full control effect; nearly all actives have a fitted effect of over 60% in size
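Compounds were added to a substrate mix at pH 7.2 (50 mM imidazole, 10 uM ATP, within the enzyme's linear range), followed by Kinase-Glo detection reagent; luminescence was measured after 8 minutes at ambient temperature.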
NPC1 prom act: qHTS Assay for NPC1 Promoter Activators; Huh7 NPC1 promoter luciferase reporter, 24 h; Potency, µM (titrated, usually from 9.22 µM), for the others: top-dose activation, usual class: activators; 2.4% of 320,000 active; AID 485313, 2010; further: % of control where 0% means no effect; nearly all actives have a fitted effect of over 60% in size
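Quantitative HTS used a cell-based reporter: Huh7 cells stably bearing the NPC1 promoter upstream of luciferase were treated with compounds for 24 h, and promoter activation was read as luminescence.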
Rab9 prom act: qHTS Assay for Rab9 Promoter Activators. Huh7 Rab9 promoter-luciferase reporter, luminescence, 24 h. Potency, µM (top dose mostly 9.22 µM), for the others: at the highest dose activation, negative = inhibition, actives largely listed as activators. 2.8% of 320,000 active. AID 485297, 2010; further: % of control where 0% means no effect; nearly all actives have a fitted effect of over 60% in size
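Huh7 cells stably carrying Rab9 promoter–luciferase reporter, plated 1500 cells/well, compound added after 2 h and incubated 24 h at 37 °C; luciferase luminescence then read after 10 min with detection reagent.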
ELG1 genotox: qHTS screen for small molecules that induce genotoxicity in human embryonic kidney (HEK293T) cells expressing luciferase-tagged ELG1. HEK293T ELG1-luciferase reporter, luminescence, 16 h. Potency, µM (highest dose often 46 µM), inactives show at the top dose activity change, positive = activation, actives largely listed as activators. 1.3% of 330,000 active. AID 504466, 2011; further: % of control where 0% means no effect; nearly all actives have a fitted effect of over 60% in size
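16 hr compound incubation (37 °C, 5% CO2) of HEK293T cells carrying luciferase-tagged ELG1; luciferase then measured by ONE-Glo luminescence after 30 min at RT.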
SMN2 splice up: qHTS Assay for Enhancers of SMN2 Splice Variant Expression | HEK293 SMN2-luciferase splicing reporter, luminescence, 30-36 h | Potency, µM (series often up to 46.1 µM), for inactives: at the highest dose activity change, positive = activation, most hits filed as activators | 2.8% of 210,000 active; further: % of control where 0% means no effect; nearly all actives have a fitted effect of over 55% in size
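HEK293 cells carry an SMN2 […]–luciferase reporter in which exon 7 inclusion puts luciferase in frame. Cells were plated 10-12 h before compound addition, then incubated 30-36 h at 37C. ONE-Glo luminescence was read; sodium butyrate at 4.5 mM final served as control.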
The depositor's hits bear a star; ? = inconclusive; . = no result given; [ ] = dose if it differs, or a comment. This is a sample that favours compounds with a hit; in the whole collection about 7.4% have one here. The call rests on the fitted dose curve; in most records, active means well fitted curve in the direction sought with a large enough effect; inconclusive means small, poorly fitted or top-dose-only effect, or another doubt; inactive means no such curve, though single readings can be large; an effect the other way counts as inactive or inconclusive. Potency means the concentration at half of the fitted maximal effect.

SMILES | FLuc modulator | KinaseGlo FLuc | NPC1 prom act | Rab9 prom act | ELG1 genotox | SMN2 splice up
Cn1c(-c2ccccc2)c(C#Cc2ccc(N)cc2)c2ccccc21 | . | . | . | . | -2% | .
Cc1ccc(S(=O)(=O)N2CCOCC2)cc1C(=O)OCC(=O)NCc1ccccc1 | -6% | . | 1% | 1% | -6% | .
O=C(Nc1cccc2ncccc12)c1ccc(-c2ccc(Br)cc2)o1 | 11µM* | -3% | 25% | 6% | -6% | -21%
Cc1cc(-c2ccc(S(=O)(=O)NCc3ccccc3Cl)s2)on1 | -13% | . | . | . | . | .
COc1ccc2nc(-c3ccccc3)[nH]c2c1 | 2.1µM* | ? | 2.8µM* | 1.6µM* | 1.3µM* | 6.3µM*
Cn1c(SCc2ccc(F)cc2)nnc1-c1cccs1 | 19µM* | -5% | 2.2µM* | 4µM* | ? | ?
CCC(Oc1ccccc1)C(=O)Nc1nc2ccccc2[nH]1 (centres undefined) | ? | -2% | 17% | 15% | 26% | 8%
Cc1oc(-c2ccc(C(=O)NCc3ccccc3Cl)cc2)nc1CN1CCc2ccccc21 | -6% | . | . | . | . | .
O=C(CS(=O)(=O)c1nc(-c2ccc(Cl)cc2)cn1-c1ccccc1)Nc1cccc(Cl)c1 | ? | . | . | . | . | 13µM*
O=C(O)/C=C/c1ccc(S(=O)(=O)Nc2ccccc2C(=O)Nc2ccc(F)cc2)cc1 | 12µM* | . | -1% | 2% | 8% | .
O=C(O)CCC(=O)NNC(=O)c1cccc(Cl)c1 | 6% | 2% | 0% | -4% | 2% | 8%
CCOC(=O)c1ccc(-n2cc(C(=O)c3cccnc3)nn2)cc1 | ? | . | -23% | -1% | -3% | .
CCc1ccc(S(=O)(=O)NCc2nc3cccnc3n2Cc2cccc(OC)c2)cc1 | -11% | . | . | . | . | .
CC(C)(C)c1ccc(C(=O)Nc2ccc(NC(=O)C(=O)O)cc2)o1 | 9.5µM* | -3% | 1% | -3% | -2% | 6%
Cc1ccc(C)c(C(=O)COC(=O)c2cccc(N3C(=O)c4c(C)nc5ccccc5c4C3=O)c2)c1 | 1.5µM* | -4% | ? | ? | 14% | -10%
CN(Cc1ccccc1)C(=O)c1ccc2c(c1)N(Cc1ccc(Cl)cc1)C(=O)c1ccccc1S2=O (centres undefined) | 3% | . | . | . | . | 12%
Cc1cc(=O)n2[nH]c(NCc3ccc(F)cc3)nc2n1 | -11% | . | . | . | . | 8%
Cc1ccnc(Cc2ccccc2)n1 | 1% | . | -1% | -6% | 0% | .
COc1ncc2nc(C)c(=O)n(C)c2n1 | . | -4% | . | . | . | -16%
CC(C)Oc1ccc(CNC(=O)c2ccc3c(c2)N(Cc2ccc(F)cc2)CCS3)cc1 | 2% | . | . | . | . | -14%
Cc1ccc(C2=C/C(=C/c3cccnc3)C(=O)O2)c(C)c1 | 6µM* | -1% | -3% | 1% | 1% | 9%
CC(C)CC(c1nnnn1Cc1ccc(F)cc1)N1CCC(C(N)=O)CC1 (centres undefined) | 0% | -1% | 0% | -4% | 1% | -5%
Cc1cccc(C)c1NC(=O)c1ccc(N2CCCC2=O)cc1 | 0% | . | -1% | 0% | 0% | .
Cc1ccc(NCc2ccco2)cc1C | ? | -6% | -4% | -2% | 2% | .
COCC(=O)Nc1cc(C(=O)Nc2ccccc2C)ccc1Cl | ? | -9% | 7% | 6% | 4% | 11%
CCN1CCN(c2ccc(NC(=O)c3ccc(Br)o3)cc2)CC1 | 17µM* | . | ? | ? | 16µM* | .
